SMILES strings stand for the structures.

For this assay, the system named is DRIVER-selected RNA biosensor (aptazyme) pool. Nature of the assay: maximum fold change of ribozyme cleavage across biosensor pool versus no-compound control; higher = stronger biosensor response (ligand inhibits cleavage). The note with it: 10 µM. The method, then:
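CleaveSeq: a pool of resynthesized hammerhead-ribozyme RNA biosensors (sTRSV scaffold with randomized loops, 1,730 sequences) was T7-transcribed at 37 °C for 15-30 min with a single compound at 10 µM. Cleaved and uncleaved products were counted by NGS, and fold change of cleavage was computed against the DMSO-only condition. The value is the maximum fold change of cleavage over all biosensors in the pool. About 255 compounds were tested individually.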
Compound `Cc1oc(-c2ccccc2F)nc1CS(=O)(=O)CC(=O)N1CCC(Cc2ccccc2)CC1` showed a maximum fold change of 4.04.

`CC(=O)N1N=C(c2c(-c3ccccc3)c3cc(Cl)ccc3[nH]c2=O)CC1c1ccco1` (stereo not given) displayed a maximum fold change of 6.87.

`COc1ccc(-c2cn3c4ccccc4n(N)c3n2)cc1OC` returned a maximum fold change of 3.73.

`CCOC(=O)c1sc2nc(C)nc(NCc3ccccc3OC)c2c1C`: the maximum fold change came out at 4.59.

The compound `C=Cc1ccc(Cn2c(C(=O)O)c(CNCc3ccco3)c3ccc(C)cc32)cc1` gave a maximum fold change of 2.45.

Compound `CN(Cc1ccccc1)C(=O)CCc1nc(CN2CCN(C(=O)c3noc4c3CCCC4)CC2)no1` gave a maximum fold change of 4.1.

On to `CCOC(=O)c1cnc(SC)nc1NC(=O)CSCc1csc2c1CCCC2`, for which the maximum fold change is 3.61.

`CCOC(=O)c1cc(-c2ccc(C)cc2)n(CC(=O)NC(C)CC)c1C` (stereo not given) came in with a maximum fold change of 2.38.

In the case of `CCNC(=S)N1CCN=C1Nc1nc(C)cc(C)n1`, the maximum fold change came out at 2.17.

Turning to `Cn1c(-c2ccc3c(c2)OCO3)cnc1NCc1cc(Br)ccc1F`, the maximum fold change was determined as 3.3.

On to `CCOC(=O)c1cnc2c(C)cc(Cl)cc2c1NCCCO`, for which the maximum fold change stood at 9.37.

`COc1ccc(OC)c(/C=C2/N=C(c3cccc(Cl)c3Cl)OC2=O)c1` gave a maximum fold change of 4.84.

Regarding `COc1ccc(CN2CCN(Cc3csc(C)c3C)CC2)c(OC)c1OC`, the maximum fold change amounted to 2.47.

In turn, `COc1ccc(Br)cc1CNCc1sc(C(=O)O)cc1C` gave a maximum fold change of 3.28.

`Cc1nn2c(-c3ccco3)nnc2c2ccccc12` returned a maximum fold change of 8.73.

On to `CCCCC(C(=O)N1CCCCC1)N1C(=O)c2ccccc2C1=O` (stereo not given), for which the maximum fold change is 1.93.

Compound `CC(=Cc1ccccc1)/C=C1N=C(/C=C/c2ccccc2)OC/1=O` gave a maximum fold change of 2.27.

`Cc1ccc(C)c(Cn2c(C)c(CNCc3ccc(Cl)cc3)c(C(=O)O)c2C)c1` registered a maximum fold change of 2.54.

On to `Cc1cc(C)c2c(-n3cccc3)c(C(=O)NCc3ccc4c(c3)OCO4)sc2n1`, for which the maximum fold change amounted to 5.23.

As to `Cc1ccc(NC(=O)c2cc3c(=O)oc4ccccc4c3s2)nc1`, the maximum fold change turned out to be 6.76.

Compound `O=C(NC1(C(F)(F)F)N=C(c2ccccc2)N(C2CCCCC2)C1=O)c1ccco1` (stereo not given) registered a maximum fold change of 2.01.

The compound `COc1ccc(cc1)C1=N/C(=Cc2cc(OC)ccc2OC)/C(=O)O1` showed a maximum fold change of 1.9.

With `N#C/C(=Cc1c(Oc2cccc(c2)C)nc2n(c1=O)cccc2)/c1nc2c([nH]1)cccc2`, the maximum fold change amounted to 7.83.

As to `COc1ccccc1OCC(O)Cn1c[n+](C)c2cc(C)c(C)cc21` (stereo not given), the maximum fold change stood at 3.47.

As to `COc1cccc(-c2nc3sc4c(c3c(=O)n2CC(=O)NC2CCCCC2)CCCC4)c1`, the maximum fold change turned out to be 1.74.

`c1ccc(-c2nc3cc(Oc4ccc5[nH]c(-c6ccccn6)nc5c4)ccc3[nH]2)nc1`: the maximum fold change is 2.66.

`COc1ccccc1/C=C1N=C(c2ccc(Cl)c(Cl)c2)OC1=O` came in with a maximum fold change of 3.36.

For `CC12CCC(C(=O)O)(c3nc4ccc5ncccc5c4nc31)C2(C)C` (stereo not given), the maximum fold change came out at 2.74.

The compound `Cc1oc2ncn3nc(-c4ccc(F)cc4)nc3c2c1C` gave a maximum fold change of 10.5.

On to `CC1CCN(S(=O)(=O)c2ccc3c(ccn3CC(=O)NCc3ccc(OC(C)C)cc3)c2)CC1`, for which the maximum fold change came out at 2.62.

The compound `CCOC(=O)c1c(C)c(C(=O)N(CC)C2CCCCC2)c(C)n1C` showed a maximum fold change of 2.31.

Consider `CCOc1ccc(CCNC2=NS(=O)(=O)C(c3ccc(C)cc3)=C2C)cc1OCC`, for which the maximum fold change came out at 3.71.

The compound `Cn1c(=O)[nH]c(=O)c2c1nc(NCCCn1ccnc1)n2CCCc1ccccc1` registered a maximum fold change of 1.96.

In turn, `COc1ccc(-c2nn(C)c3sc(C(=O)N4CCC(C#N)CC4)cc23)cc1OC` had a maximum fold change of 7.42.

`CC1=C(C(=O)NCCC2=CCCCC2)C2(CCC(C)CC2)OC1=O` (stereo not given) came in with a maximum fold change of 2.79.

`CCCOc1ccc(C2c3c(oc4ccccc4c3=O)C(=O)N2c2nccs2)cc1` (stereo not given): the maximum fold change worked out at 8.73.

For the compound `COCCNC(=O)c1ccc(CS(=O)Cc2ccc(Cl)cc2)o1` (stereo not given), the maximum fold change was determined as 3.58.

Regarding `COc1cc(-c2nc3n(n2)C(c2ccncc2)C(C(N)=O)=C(C)N3)cc(OC)c1OC` (stereo not given), the maximum fold change is 2.35.

The compound `Cc1ccc(C(=O)N(Cc2ccccc2F)C2CCS(=O)(=O)C2)cc1` (stereo not given) came in with a maximum fold change of 2.6.

`COc1ccc(S(=O)(=O)N2CCCN(CC(=O)C(C)(C)C)CC2)cc1` displayed a maximum fold change of 2.33.

The values are drawn from the supplement of paper PMC9477273.
